# Measured values: PubChem BioAssay AID686979 (National Center for Advancing Translational Sciences (NCATS), 2013)
# Screen size: about 420,000 compounds; about 50,000 (12%) were called active. Entries that show only a call come without a potency. Inconclusive results (about 26%) are left out. Calls come from the whole dose curve; as a rule, active = well fitted inhibition curve with a large enough effect; inconclusive = small, poorly fitted or top-dose-only effect; inactive = flat fitted curve, though single readings scatter. The sample as a whole holds a higher share of actives than the screen did.
# Assay: qHTS for Inhibitors of human tyrosyl-DNA phosphodiesterase 1 (TDP1): qHTS in cells in presence of CPT; note: nearly all actives have a fitted effect of over 55% in size
# Conditions: chicken DT40 Tdp1-/-;hTDP1 cells + 20 nM CPT, ATP luminescence, 48 h; series mostly up to 46.2 µM
# Procedure, shortened: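 Chicken DT40 Tdp1-/- cells stably complemented with human TDP1 were seeded at 400 cells/well in medium containing 20 nM camptothecin, exposed to pin-transferred compounds, and grown at 37 °C for at least 48 hr. Viability was read as ATP luminescence.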
# Potency is the fitted concentration of half-maximal effect.
row,Structure (SMILES),Potency
1,COC(=O)C1=C(c2cc3ccccc3o2)C[C@@H]2CC[C@H]1N2C(=O)NC1CCCCC1,18.4 µM (active)
2,COc1cc(C[C@H](C)N)c(OC)cc1Br,inactive
3,CN1CCN(/N=C/c2c[nH]c3ccccc23)CC1,inactive
4,CC1CCCCN1Cc1cccnc1 (configuration not stated),inactive
5,O=c1[nH]c(=O)n(Cc2ccccc2)c(O)c1/C=N/Nc1c(F)c(F)c(F)c(F)c1F,inactive
6,CC(=O)OC1C2CCC3C1(CC(O)[C@@]1(O)[C@@H](CC(O)C1(C)C)[C@]3(C)O)C[C@@]2(C)O (some centres not stated),inactive
7,O=c1[nH]c2ccccc2n1C1CCN(C(c2ccnc3ccccc23)c2nnnn2Cc2ccccc2)CC1 (configuration not stated),20.6 µM (active)
8,COC(=O)C1=C(c2cccc(OCc3ccccc3)c2)C[C@@H]2CC[C@H]1N2C(=O)NNCc1ccccc1,20.6 µM (active)
9,Cc1c(C(=O)O)cccc1-n1c(C)cc(/C=C2\C(=O)NC(=O)N(c3ccc4c(c3)OCO4)C2=O)c1C,inactive
10,Cc1cc(=O)oc2c(C)c(OCC(=O)N3CCN(Cc4ccc5c(c4)OCO5)CC3)ccc12,inactive
11,N[C@H](C(=O)O)c1cc(=O)[nH]o1,inactive
12,COC1CC(OC2CC[C@@]3(C=O)C4CC[C@]5(C)C(C6=CC(=O)OC6)CC[C@@]5(O)C4CC[C@]3(O)C2)OC(C)C1O (some centres not stated),1.3 µM (active)
13,CCC1(C)CC(CCNCc2ccc(N(C)C)cc2)(c2ccc(F)cc2)CCO1 (configuration not stated),16.4 µM (active)
14,COC(=O)[C@@H]1C(OC(=O)c2ccccc2)CC2CCC1N2C (some centres not stated),inactive
15,Cn1cc(C(=O)OCC(=O)N2CCCC2)c2ccccc21,inactive
16,O=C1/C(=C\c2ccc3c(c2)OCO3)N2CCC1CC2,inactive
17,Fc1ccc(N2CCN(Cc3ccc4c(c3)OCO4)CC2)cc1,inactive
18,O=C(CCN1CCCCC1)NCC(=O)Nc1ccc(Br)cc1C(=O)c1ccccc1,18.4 µM (active)
19,CC[C@]1(O)C(=O)OCc2c1cc1n(c2=O)Cc2cc3ccccc3nc2-1,0.0168 µM (active)
20,NCC(O)c1ccc(O)cc1 (configuration not stated),inactive
21,C[C@@]1([C@@H](NP(=O)(c2ccccc2)c2ccccc2)c2ccccc2)C[C@H]1CCO,9.2 µM (active)
22,O=C(NCC(c1cccnc1)N1CCN(c2ccccc2)CC1)Oc1ccccc1 (configuration not stated),inactive
